Source: PubChem BioAssay
Mdm2-MdmX inh – inhibitors of human Mdm2/MdmX interaction. 3% of 330,000 active. SaOS-2 split-luciferase Mdm2/MdmX complementation, luminescence. AID 485346. O15151+Q00987. inhibition, % at 8 µM;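 active = inhibition of at least 50% at 8 µM in the primary screen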
KKLEB tox – CF airway cell cytotoxicity counter-screen; 0.36% of 360,000 active; activity change (cytotoxicity), % at 5 µM; KKLEB CF airway cells viability, ATPlite luminescence, overnight; hits give low values; cells stimulated with P. aeruginosa culture filtrate;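 active = corrected activity change at or below -50% at 5 µM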
CF NFkB block – cystic fibrosis NF-kB activation inhibition. KKLEB NF-kB-GFP reporter, PAF-induced, GFP fluorescence overnight. inhibition, % at 5 µM. 0.86% of 360,000 active. AID 588850;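 active = at least 50% inhibition at 5 µM, scaled per plate between neutral and stimulator controls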;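 note: PAF is a Pseudomonas aeruginosa culture filtrate used as stimulus; plate controls were PAF-stimulated DMSO wells for no effect and unstimulated DMSO wells for full effect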
ABHD5 PLIN5 PPI – blocks binding of human ABHD5 to perilipin-5. Split G. princeps luciferase complementation, luminescence, 4 h. Q00G26+Q8WTS1. 0.78% of 360,000 active. inhibition, % at 4 µM;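 active = inhibition above the mean inhibition across every tested compound plus 3 SD, cut at about 22% in these data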;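 note: 0% = DMSO only wells and the 100% control is not disclosed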
HIF-2a block – blocks HIF-2a reporter activity; 786-0 RCC cells HIF-2a reporter, luciferase luminescence, overnight; inhibition, % at 18.8 µM; 0.72% of 360,000 active;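 active = inhibition of the luminescence signal of 40% or more relative to plate controls, in a single-dose primary screen at 18.75 µM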
Peg3 promoter – reduces Peg3 promoter-driven luciferase expression in HeLa | HeLa PEG-Prom luciferase reporter, luminescence, overnight | AID 588405 | 1.7% of 360,000 active | inhibition, % at 20 µM;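 active = inhibition of at least 50% at 20 µM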
Mdm2 MdmX conf – human Mdm2/MdmX binding inhibition, confirmed | inhibition, % at 8 µM | luminescent assay | shares compounds with Mdm2-MdmX inh | 55% of 10,000 active; in the data active = inhibition above about 40%
Full FLuc ctr – full-length luciferase inhibition in Mdm2/MdmX counter-screen; SaOS-2 full-length luciferase counterscreen, luminescence; inhibition, % at 8 µM; AID 504607; shares compounds with Mdm2-MdmX inh; 77% of 6,200 active;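 active = mean inhibition at 8 µM reaching about 37%, which flags the compound as non-specific, limit read from the data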;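 note: p53-null SaOS-2 cells with luciferase driven by a doxycycline-inducible promoter; compound on cells about two nights before reading with doxycycline added after day one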
* hit, by the source's call; . = not tested or not shown. An excerpt weighted towards active compounds, which were near 4.6% of everything screened.

SMILES | Mdm2-MdmX inh | KKLEB tox | CF NFkB block | ABHD5 PLIN5 PPI | HIF-2a block | Peg3 promoter | Mdm2 MdmX conf | Full FLuc ctr
COC(=O)c1nn(-c2ccccc2)c(Cl)c1/C=N/OCc1ccc(Cl)cc1Cl | 58* | -1 | -10 | 2 | 17 | 37 | 1 | .
Clc1ccccc1-c1ccc2nccn2c1 | . | -22 | 30 | -3 | -19 | -12 | . | .
CN1C(=O)Cc2cc(S(=O)(=O)N3CCN(c4cccc(C(F)(F)F)c4)CC3)ccc21 | 3 | 6 | -12 | -4 | 0 | -11 | . | .
O=C1CCCC2=C1C(c1cccc(O)c1)C1=C(N2)c2ccccc2C1=O (stereo not drawn) | -18 | 2 | -13 | 4 | 17 | 25 | . | .
CCOC(=O)C1CCN(C(=O)CCc2c(C)nc3c(-c4ccc(F)cc4)c(C)nn3c2C)CC1 | 9 | -18 | 20 | -1 | 28 | 26 | . | .
O=C(CN1C(=O)/C(=C/c2ccccc2)SC1=S)N1CCN(CCc2ccccn2)CC1 | 84* | 0 | 8 | -8 | 30 | 74* | 54* | 24
Cc1onc(-c2ccccc2Cl)c1C(=O)N1CCN(c2cccc(Cl)c2)CC1 | 54* | -18 | 24 | -4 | 22 | 37 | 59* | 57*
N#CCC(=O)N/N=C/c1cn(Cc2ccc(Cl)c(Cl)c2)c2ccccc12 | 73* | -14 | 0 | 6 | 10 | 29 | 47* | 53*
CCn1c(=O)cc(OCC(=O)Nc2ccccc2N2CCN(C)CC2)c2ccccc21 | 50* | 0 | -7 | 3 | -18 | -18 | 16 | .
Cc1ccc(/C=N/Nc2cc(C)nc(N3CCOCC3)n2)cc1 | 17 | 3 | 0 | -2 | -54 | -60 | . | .
COc1cc(NC(=O)C2(C)CCN2C(=O)C(C)C)cc(OC)c1OC (stereo not drawn) | . | -1 | -10 | -1 | 7 | 13 | . | .
CN1C(=O)C(C)(C)c2cc(S(=O)(=O)N3CCC(C(=O)Nc4ccc(Cl)cc4)CC3)ccc21 | 12 | -16 | 31 | -5 | 12 | 15 | . | .
CC(=O)Nc1ccc(-c2cc(N)n(-c3ccccc3)n2)cc1 | -62 | 5 | -1 | -6 | -208 | -234 | . | .
O=C(Nc1cccc(Cl)c1)c1cc2c(=O)n3ccccc3nc2s1 | 56* | 4 | -16 | 4 | -18 | -18 | 18 | .
Cc1cccn2c(=O)c3cc(C(=O)NC4CCCCC4)c(=N)n(Cc4ccc(F)cc4)c3nc12 | 58* | -5 | 22 | -6 | 8 | 49 | 18 | .
c1ccc2c(Nc3nc(-c4ccncc4)nc4ccccc34)cccc2c1 | 62* | -17 | 14 | 3 | 31 | 4 | 59* | 72*
OC(c1cccc(F)c1)c1ncc(-c2ccc(Oc3ccccc3)cc2)[nH]1 (stereo not drawn) | . | 11 | -30 | -13 | -147 | -34 | . | .
COc1cc(C(=O)N2CCN(c3ccc(C)cc3C)CC2)cc(OC)c1OC | 58* | -12 | 26 | 2 | 3 | 26 | 47* | 44*
COc1cccc(-c2ccc(C#N)c(SCC(=O)NCCc3cccc(Cl)c3)n2)c1 | 55* | -9 | 3 | -2 | 13 | 25 | 12 | .
COc1ccc(C(CC(=O)O)c2ccc3c(c2)OCO3)cc1 (stereo not drawn) | 23 | 6 | -2 | -2 | 19 | 13 | . | .
O=C(Nc1nnc(-c2ccc(F)cc2)o1)c1cc(Cl)sc1Cl | 62* | 2 | 11 | 16 | -1 | 19 | 38 | 38*
COc1cccc2c1C(=O)c1c(O)c3c(c(O)c1C2=O)C[C@@](O)(C(=O)CO)C[C@@H]3O[C@H]1C[C@H](N)[C@H](O)[C@H](C)O1 | 99* | -52* | 83* | 6 | 19 | 95* | 99* | 0
CCOc1ccc2nc(S(=O)(=O)NC(=O)C3(C)CCN3C(=O)c3cc(C)n(C)n3)sc2c1 (stereo not drawn) | . | -9 | 1 | 1 | -37 | -9 | . | .
CC(C)OC(=O)CSc1nnc(-c2cnccn2)n1Cc1ccco1 | -1 | 3 | -7 | -5 | 7 | 2 | . | .
